Values without a mark were called inactive. Calls come from the whole dose curve; as a rule, active = well fitted activation curve with a large enough effect in the repeat runs; inconclusive = weak or mixed curves; inactive = flat fitted curve, though single readings scatter.
Assay: A CellTox Green Cytotoxicity Assay to monitor cytotoxicity in HepG2 cells - 0 hour (AID 1224882); note: nearly all actives have a fitted effect of over 35% in size
Conditions: CellTox Green fluorescence; series mostly up to 76.8 µM; cytotoxicity: at the top concentration
Description: National Center for Advancing Translational Sciences [NCATS]
NIH Chemical Genomics Center [NCGC]
U.S. Environmental Protection Agency [EPA]
National Institutes of Environmental Health Sciences [NIEHS]
National Toxicology Program [NTP]
Cell-based models are critical for drug discovery. Determining the natural cytotoxic effects resulting from test compounds is an essential research activity. A CellTox Green Cytotoxicity Assay to monitor cytotoxicity in real time of continues cell culture during 40 hours of the compound treatment was used to screen Tox21 10K library compounds in HepG2 cells. CellTox Green Cytotoxicity Assay is a nonlytic, homogeneous, biofluorescent method to measure cytotoxicity in cell culture after experimental manipulation. The assay system uses a proprietary asymmetric cyanine dye that is excluded from viable cells but preferentially stains the dead cell's DNA. […] Viable cells produce no appreciable increases in fluorescence. Therefore, the fluorescence signal produced by the binding interaction with dead cell DNA is proportional to cytotoxicity.
The mixture of HepG2 cell suspension and reagents were dispensed at 600cells/6 ul/well in 1536-well tissue culture treated black solid bottom plates using a Multidrop dispenser. After the assay plates were incubated at a 37 C/5% CO2 incubator for 5 hours, 23 nL of compounds dissolved in DMSO, positive and negative controls was transferred to the assay plate by a pintool work station. The plates were incubated at 37 C for 40 hours. The fluorescence intensity were measured at 0h, 8h, 16h, 24h, 32h and 40h time points using ViewLux plate reader during compound treatment.
% is set by controls: 0 for no effect and ±100 for the full control effect.

Row | Structure (SMILES) | cytotoxicity
1 | CCCCCCCCCCCCCCCCCCNC(=O)OC1CCN(C(=O)OC[C@H](COC(=O)N(Cc2cccc[n+]2CC)C(=O)c2ccccc2OC)OC)CC1 | -0.808% [at 35.3 µM]
2 | Cc1ccc(C=O)cc1 | 6.17% [at 35.3 µM]
3 | COc1ccc(OC)c(N=Nc2c(O)ccc3ccccc23)c1 | -18.6%
4 | CCCCCCCCc1ccc(Nc2ccc(CCCCCCCC)cc2)cc1 | 8.66% [at 35.3 µM]
5 | c1ccc(-c2ccc(C(c3ccccc3)n3ccnc3)cc2)cc1 (stereo not given) | 2.4% [at 35.3 µM]
6 | C=C1CC[C@H]2O[C@]2(C)CC[C@@H]2[C@@H]1CC2(C)C | -13.4%
7 | CSc1nnc(C(C)(C)C)c(=O)[nH]1 | 5.79%
8 | Nc1ccc(Oc2cccc(Oc3ccc(N)cc3)c2)cc1 | -1.1%
9 | O=C(O)CN(CCCN(CC(=O)O)CC(=O)O)CC(=O)O | -9.07% [at 15.8 µM]
10 | [Cl][Eu]([Cl])[Cl] | 1.32%
11 | CCN(CC)c1ccc(N=Nc2ccccc2)cc1 | -7.61%
12 | CC/C=C\C/C=C\C/C=C\CCCCCCCC(=O)OC | -6.91%
13 | C=CC(C)(C)O | 1.02%
14 | CC(Cc1ccc(O)c(O)c1)C(C)Cc1ccc(O)c(O)c1 (stereo not given) | 4.96%
15 | CN1CCN(CCCN2c3ccccc3Sc3ccc(C(F)(F)F)cc32)CC1 | 11.3% [at 35.3 µM]
16 | NCc1cccc(C2CCN(C(=O)c3ccc(C#Cc4ccccc4F)o3)CC2)c1 | 2.12%
17 | CC(C)(C)c1ccc(OC2CCCCC2O)cc1 (stereo not given) | -0.273%
18 | O=C1CCC(=O)N1 | 6.17%
19 | c1ccc2c(c1)-c1ccc3ccc4cccc5cc-2c1c3c45 | 19.8% [at 35.3 µM]
20 | Nc1ccc(F)c([N+](=O)[O-])c1 | -16%

Row | Structure (SMILES) | cytotoxicity
21 | Cc1cccc(C)c1C | -0.592%
22 | CCC(C)(C)c1ccc(CC(C)CN2C[C@@H](C)O[C@@H](C)C2)cc1 (stereo not given in full) | 1.1% [at 35.3 µM]
23 | O=S(=O)(c1ccc(OCc2ccccc2)cc1)c1ccccc1O | -10.3%
24 | CCCCCCCCSCc1cc(C)c(O)c(CSCCCCCCCC)c1 | 0.758%
25 | CCc1c(C)cc(N)c(CC)c1N | -1.11%
26 | CC(=O)CC(N)=O | 7.46%
27 | N#CCCOCCC#N | -2.26%
28 | C/C=C/C(=O)OCC(C)C | 0.236%
29 | C/C(=N\[Si](C)(C)C)O[Si](C)(C)C | 8.68%
30 | [Cl][Sc]([Cl])[Cl] | 1.64%
31 | CCOc1nc(F)cc2nc(S(=O)(=O)Nc3c(Cl)cccc3C(=O)OC)nn12 | 12.4%
32 | O=C(CCN1CCC(c2ccccc2)C1)c1ccc2c(c1)OCCO2 (stereo not given) | -15.1% [at 35.3 µM]
33 | CCCCCCCC/C=C\CCCCCCCC(=O)N(CCO)CCO | -10.5%
34 | CN(C[C@@H](CC[N+]12CCC(C3CCCCC3)(CC1)CC2)c1ccc(Cl)c(Cl)c1)C(=O)c1cc(C(F)(F)F)cc(C(F)(F)F)c1 | 19.3%
35 | COc1cc2ncnc(Nc3cccc(Cl)c3)c2cc1OC | -14.6% [at 15.8 µM]
36 | CN(C)CCOc1ccc(/C(=C(/CCCl)c2ccccc2)c2ccccc2)cc1 | 1.45%
37 | CN1CCN(CCCN2c3ccccc3Sc3ccc(Cl)cc32)CC1 | -0.873% [at 35.3 µM]
38 | COc1cc(OC)nc(NC(=O)NS(=O)(=O)Nc2ccccc2C(=O)N(C)C)n1 | 11.6%
39 | CCOC(=O)[C@H](C)O | 3.02%
40 | O=C(Nc1ccc([N+](=O)[O-])cc1)Nc1ccc([N+](=O)[O-])cc1 (tested in a mixture with another compound) | 3.95% [at 35.3 µM]
